We go through 25 molecules from PubChem BioAssay (NCI).

About 83,000 compounds went through this panel and 20% of them were active in at least one assay; those are over-represented in the sample as a whole.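 For each line, cells grew in 96-well plates with the test compound present at a single concentration for 48 hours.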 A number with no mark means an inactive call. Calls of active or inactive are those of the source. How the source made its calls: active means growth percent below 10; inactive means the rest.

Some test systems named below: BT-549 breast; MDA-MB-435 melanoma; SW-620 colon; MCF7 breast; HCT-116 colon; HCC-2998 colon; KM12 colon.
Holding throughout (assay): NCI-60 one-dose screen, 48 h (100 = growth as untreated, 0 = no growth, -100 = all killed)
Conditions in all cases: 10 µM

In the case of `O=C(N/N=C/c1cc2ccccc2c2ccccc12)c1cc(O)c(O)c(O)c1`, the growth with BT-549 breast is 49.4%; in the assay with MDA-MB-435 melanoma, 35.3%; in the assay on SW-620 colon, 25.4%; in the assay with MCF7 breast it was 67.6%; with HCT-116 colon, 26%; in the assay on HCC-2998 colon it was 94.5%. Further, the growth in the assay with KM12 colon was 83.2%.

As for `COc1cc(Cl)cc(-c2nn(-c3cccc(NC(=O)c4ccc(Cl)c(Cl)c4)c3)cc2-c2ccncc2)c1`, the growth in the assay on BT-549 breast is 85.2%; with MDA-MB-435 melanoma, 80.7%; in the assay with SW-620 colon, 84.2%; with MCF7 breast, 57.7%; in the assay on HCT-116 colon it was 44.1%; in the assay on HCC-2998 colon, 77.8%. Moreover, the growth in the assay with KM12 colon was 62.3%.

Consider `CC(C)=NNc1ncnc2c1ncn2C1OC(CO)C(O)C1O` (stereo not given), for which the growth in the assay on BT-549 breast is 43%; in the assay with MDA-MB-435 melanoma it was 18%; with SW-620 colon, 9.33% (active); in the assay on MCF7 breast, 12.2%; in the assay on HCT-116 colon it was 1.45% (active); in the assay with HCC-2998 colon, -10.2% (active). Further, the growth in the assay on KM12 colon was 2.36% (active).

Consider `c1ccc2c(c1)oc1c3cccnc3ccc21`, for which the growth in the assay on BT-549 breast was 79.7%; with MDA-MB-435 melanoma, 110%; with SW-620 colon, 100%; in the assay on MCF7 breast, 13%; in the assay with HCT-116 colon it was 84.4%; in the assay on HCC-2998 colon it was 92.7%. Moreover, in the assay on KM12 colon, the growth was 98.9%.

With `CCOC(=O)N/N=C\C(C)=N\NC(=O)OCC`, the growth is 99.8% in the assay with BT-549 breast; 88.8% in the assay with MDA-MB-435 melanoma; 99% in the assay on SW-620 colon; 99.5% in the assay with MCF7 breast; 104% in the assay with HCT-116 colon; 111% in the assay on HCC-2998 colon. In the assay with KM12 colon, the growth is 102%.

Consider `COc1cc(-c2cc(/C=C3\C(=O)Nc4cc(Cl)ccc43)[nH]n2)cc(OC)c1OC`, for which the growth in the assay with BT-549 breast is 47.6%; with MDA-MB-435 melanoma, -0.685% (active); in the assay with SW-620 colon it was 41.4%; in the assay with MCF7 breast, -4.15% (active); in the assay on HCT-116 colon, 14.2%; with HCC-2998 colon, 70%. Moreover, the growth with KM12 colon was 9.09% (active).

For the molecule `COc1ccc2c(c1)C(=O)c1c-2c(=O)n(CCCN(C)C)c2cc(OC)c(OC)cc12`, the growth in the assay with BT-549 breast was 86.1%; in the assay on MDA-MB-435 melanoma, 80.9%; in the assay with SW-620 colon it was 56.8%; in the assay on MCF7 breast, 28.4%; in the assay with HCT-116 colon, 53.1%; with HCC-2998 colon, 82.8%. Besides, the growth with KM12 colon is 69.5%.

Turning to `COc1cccc(NC(=O)c2sc3nc4c(cc3c2N)C(O)CCC4)c1` (stereo not given), the growth with BT-549 breast was 44.4%; in the assay with MDA-MB-435 melanoma it was -32.5% (active); in the assay on SW-620 colon, 23.8%; with MCF7 breast it was 15.5%; with HCT-116 colon, 12.3%; in the assay on HCC-2998 colon, 19.6%. In the assay on KM12 colon, the growth was 16.7%.

Take `COc1ccc(-c2nn(-c3cccc(NC(=O)c4ccc(Cl)c(Cl)c4)c3)cc2-c2ccncc2)cc1Cl`: the growth in the assay on BT-549 breast is 95.4%; in the assay on MDA-MB-435 melanoma, 24.8%; in the assay on SW-620 colon, 81.5%; in the assay on MCF7 breast, 72.1%; with HCT-116 colon, 69.6%; in the assay on HCC-2998 colon, 82%. Also, the growth in the assay on KM12 colon is 55.8%.

`CCCC1(CC(=O)O)OCCc2c1[nH]c1ccccc21` (stereo not given): the growth in the assay with BT-549 breast was 119%; with MDA-MB-435 melanoma, 106%; with SW-620 colon it was 115%; in the assay with MCF7 breast, 102%; in the assay with HCT-116 colon, 107%; in the assay with HCC-2998 colon, 69.9%. In addition, in the assay with KM12 colon, the growth is 102%.

For the molecule `CC(=O)c1nc2ccccc2n1CCNC(N)=O`, the growth with BT-549 breast is 74.4%; in the assay with MDA-MB-435 melanoma, -13.7% (active); with SW-620 colon, 57.6%; in the assay with MCF7 breast it was 52.4%; with HCT-116 colon it was 37.2%; with HCC-2998 colon it was 95.8%. Further, in the assay with KM12 colon, the growth was 66.4%.

`C[C@]12CC[C@@H]3c4ccc(O)cc4C[C@@H](O)[C@H]3[C@@H]1CC[C@@H]2O`: the growth was 102% with BT-549 breast; 95.8% with MDA-MB-435 melanoma; 110% in the assay on SW-620 colon; 115% with MCF7 breast; 105% with HCT-116 colon; 118% with HCC-2998 colon. Further, the growth with KM12 colon is 111%.

In the case of `COc1ccc2nc3cc(Cl)ccc3c(NCCNCC(C)O)c2c1` (stereo not given), the growth in the assay on BT-549 breast was 88%; in the assay with MDA-MB-435 melanoma it was 37.9%; in the assay on SW-620 colon, 19.9%; in the assay with MCF7 breast, 10.5%; in the assay on HCT-116 colon it was 13.1%; in the assay on HCC-2998 colon, 40.8%. Besides, the growth in the assay with KM12 colon is 25.5%.

In the case of `COc1cc(Nc2ccnc(NCCNc3ccnc4cc(Cl)ccc34)n2)cc(OC)c1`, the growth with BT-549 breast is 51.4%; with MDA-MB-435 melanoma, -50.7% (active); with SW-620 colon it was 19.9%; with MCF7 breast, 8.25% (active); in the assay with HCT-116 colon, -20.2% (active); in the assay on HCC-2998 colon, 29.7%. The growth in the assay with KM12 colon was 55.3%.

`Clc1ccccc1N=Cc1ccc2c(c1)OCO2`: the growth in the assay on BT-549 breast was 78.2%; in the assay on MDA-MB-435 melanoma, 99.8%; with SW-620 colon, 114%; with MCF7 breast it was 90.5%; with HCT-116 colon it was 103%; in the assay on HCC-2998 colon it was 103%. Further, the growth in the assay on KM12 colon is 98.8%.

As to `CN(C)N=Nc1nn(C(=O)Nc2ccc(Cc3ccccc3)cc2)c2ccccc12`, the growth with BT-549 breast was 75%; in the assay with MDA-MB-435 melanoma, 48.5%; in the assay with SW-620 colon, 34.4%; in the assay with MCF7 breast, 21.1%; in the assay on HCT-116 colon, 62.1%; in the assay on HCC-2998 colon, 10.1%. Moreover, the growth with KM12 colon is 12.9%.

As for `CCOC1(OCC)OC(c2ccccc2)=C(C#N)C(/C=C\c2ccccc2)C1(OCC)OCC` (stereo not given), the growth in the assay with BT-549 breast was 95.3%; in the assay on MDA-MB-435 melanoma it was 97.2%; in the assay with SW-620 colon, 83.2%; in the assay on MCF7 breast it was 77.4%; with HCT-116 colon it was 53.9%; with HCC-2998 colon, 83.1%. Moreover, the growth in the assay on KM12 colon was 84.3%.

Take `Cc1ncc(-c2ccoc2)c(NC2CCCCCC2)n1`: the growth in the assay on BT-549 breast was 115%; in the assay with MDA-MB-435 melanoma it was 110%; in the assay with SW-620 colon, 111%; with MCF7 breast, 112%; with HCT-116 colon, 99.8%; with HCC-2998 colon it was 105%. For the same molecule, in the assay on KM12 colon, the growth was 105%.

For `COc1ccc2c(c1OC)O/C(=C\c1ncc([N+](=O)[O-])n1C)C2=O`, the growth is -41.3% (active) with BT-549 breast; -76.4% (active) in the assay on MDA-MB-435 melanoma; -21.2% (active) with SW-620 colon; 28.9% in the assay on MCF7 breast; 4.48% (active) in the assay with HCT-116 colon; 34.6% with HCC-2998 colon. In addition, in the assay with KM12 colon, the growth was 43.1%.

Regarding `COc1ccc(-c2nn(-c3cccc(NC(=O)Nc4cccc(C(F)(F)F)c4)c3)cc2-c2ccncc2)cc1Cl`, the growth with BT-549 breast is 8.32% (active); in the assay with MDA-MB-435 melanoma, -35.8% (active); in the assay with SW-620 colon it was 17.4%; in the assay on MCF7 breast, 5.79% (active); in the assay with HCT-116 colon, 9.6% (active); in the assay with HCC-2998 colon, 30.5%. Also, in the assay with KM12 colon, the growth is 0.879% (active).

In the case of `C=C(Cl)[C@@](Cl)(CBr)CC[C@@H](Br)C(C)(C)Cl`, the growth with BT-549 breast is 78.6%; with MDA-MB-435 melanoma, -24.2% (active); with SW-620 colon, -61.7% (active); with MCF7 breast it was -51.7% (active); in the assay on HCT-116 colon, -94.6% (active); with HCC-2998 colon, -96.9% (active). For the same molecule, the growth in the assay with KM12 colon was -94.2% (active).

Consider `COc1cc(-c2cc(/C=C/C(=O)c3ccc4c(c3)OCO4)[nH]n2)cc(OC)c1OC`, for which the growth in the assay with BT-549 breast is 60.9%; with MDA-MB-435 melanoma, 31.2%; in the assay with SW-620 colon, 47.4%; in the assay with MCF7 breast it was 17.3%; with HCT-116 colon, 31.4%; with HCC-2998 colon, 103%. Besides, the growth with KM12 colon is 18%.

With `O=[N+]([O-])c1ccc(N/N=C/c2cccc3ccccc23)nc1`, the growth is 106% in the assay with BT-549 breast; 118% with MDA-MB-435 melanoma; 117% in the assay with SW-620 colon; 75.6% in the assay with MCF7 breast; 95.8% in the assay with HCT-116 colon; 101% with HCC-2998 colon. In addition, in the assay with KM12 colon, the growth was 99.1%.

`Clc1ccc(Nc2ccnc(NCCNc3ccnc4cc(Cl)ccc34)n2)cc1`: the growth in the assay with BT-549 breast is 40.8%; with MDA-MB-435 melanoma, -90% (active); in the assay on SW-620 colon, -10.5% (active); in the assay with MCF7 breast, -74.6% (active); in the assay on HCT-116 colon, -71.3% (active); in the assay with HCC-2998 colon, -89% (active). Also, the growth with KM12 colon was 33.7%.

`COc1ccc(-c2nc(-c3nc4ccc(OC)cc4[nH]3)cc3c2[nH]c2ccccc23)cc1`: the growth with BT-549 breast was 39.8%; with MDA-MB-435 melanoma, 39.2%; with SW-620 colon, 40.6%; in the assay with MCF7 breast, 31.8%; with HCT-116 colon it was 21.3%; in the assay on HCC-2998 colon it was 57.4%. Moreover, the growth with KM12 colon was 20.4%.
